# Source: PubChem (several laboratories)
# WT yeast gro inh = growth inhibition of WT yeast, mitochondrial fusion screen. mitochondrial fusion phenotypic screen, WT strain. inhibition, % at 10 µM. 190,000 tested, 2.1% active. AID 1362; in the data active = inhibition above about 58%; tested in S. cerevisiae
# Lmaj promast = Leishmania major promastigote growth inhibition; Leishmania major promastigotes, resazurin fluorescence viability; 200,000 tested, 9% active; inhibition, % at 10 µM; in the data active = inhibition above about 50%;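 also: promastigotes grown with compound for 44 hours at 28 °C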
# CHOP inh = blocks CHOP induction under ER stress. inhibition, % at 10 µM. 220,000 tested, 3.8% active. CHO-K1 CHOP-promoter luciferase, tunicamycin-induced, 15-18 h;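 active = compounds that reduced the stress-induced luciferase reporter signal by more than about 70% of percent inhibition, limit read from the data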;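 also: 0% = tunicamycin plus vehicle and 100% = wells without tunicamycin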
# RAM inhibit = blocks the yeast RAM network | S. cerevisiae dse1pr::URA3 reporter, 5-FOA growth OD615, 2 d; analog-sensitive cbk1-as2 kinase mutant strain | inhibition, % at 50 µM | 190,000 tested, 1.8% active;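 active = inhibition above a set limit, 3 SD over mean compound inhibition, cut at about 8.4% in these data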;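 also: 0% = DMSO-only wells with no growth and 100% = 10 µM 1-NA-PP1 full growth; inhibition rescues growth on 5-FOA so higher OD means more RAM inhibition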
# An asterisk follows results filed as active; . = not tested or not shown. Only some compounds are listed: those with a hit (about 13% of all), similar ones and a draw of the others.
SMILES,WT yeast gro inh,Lmaj promast,CHOP inh,RAM inhibit
CCOC(=O)c1c(NC(=O)CN2C(=O)NC3(CCCCC3)C2=O)sc(C)c1-c1ccc(C)cc1,-8.1,2.7,70.7*,1.5
Cc1[nH]c2ccccc2c1/C=N/Nc1nc(Nc2ccccc2)nc(N2CCOCC2)n1,15.6,99.6*,-78.9,2.3
COC(=O)c1ccc(-c2ccco2)n1Cc1cc(C)ccc1C,0.8,-5.1,12.2,1.3
Cc1c(Cl)cccc1NC(=S)N=Nc1c(O)n(CN2CCOCC2)c2ccccc12,62.4,98.1*,87.2*,0.3
Cc1cc(/C=C2/SC(=S)N(c3cccc(C(F)(F)F)c3)C2=O)c(C)n1-c1cccnc1,.,79.7*,.,.
COc1ccc(S(=O)(=O)N(CC(=O)NCc2ccco2)C2CCCCC2)cc1OC,-4.1,-2.9,-5.2,2.3
Cc1ccsc1/C=N/NC(=O)CC(=O)NCC(C)C,3.1,-9.3,5.5,0.5
CN=c1scc(-c2cccs2)n1/N=C/c1ccccc1O,61.8*,85.7*,93.9*,8.9*
CCC(=O)Nc1sc2c(c1C(N)=O)CCC2,-11.4,-9.7,25.1,0.4
CCc1c(C)nc2cc(-c3ccc(OC)c(OC)c3)nn2c1N1CCCC1,-1.1,49.4,63.9,0.4
Cc1ccc(OCc2n[nH]c(=S)n2C2CCCCC2)cc1,66.1*,-5.4,-38.2,0.5
CC(C)(C)OC(=O)CNC(=O)c1[nH]cnc1C(=O)N[C@@H](Cc1ccccc1)C(=O)OC(C)(C)C,.,.,90.0*,.
CC(=O)N1CCN(c2ncnc3sc(-c4ccccc4)cc23)CC1,1.2,18.2,11.4,-0.4
O=c1[nH]c2ccc(S(=O)(=O)N3CCN(C4CCCCC4)CC3)cc2[nH]c1=O,-1.4,-5.9,-8.8,0.5
O=C(Cn1c2ccc(F)cc2c2nc3n(c(=O)c21)CCS3)Nc1ccccc1C(F)(F)F,1.8,-1.7,77.8*,1.2
CC1(C)Cc2c(sc3nc(-c4ccccc4)oc(=O)c23)CO1,-2.3,-0.9,59.3,1.9
O=C(/C=C/c1cccs1)NC(=S)NNC(=O)Cc1cccs1,-10.3,63.8*,35.7,2.3
CN(NC1OC(=O)c2ccccc21)c1ccccc1[N+](=O)[O-] (stereo unspecified),.,.,6.8,.
Cc1cc(C)c(NC(=O)CSc2nnc(SCC(=O)Nc3c(C)cc(C)cc3C)n2N)c(C)c1,.,-11.3,-3.8,0.0
O=C(Cn1c(=O)c2sccc2n(Cc2cccc([N+](=O)[O-])c2)c1=O)NCCc1ccccc1,-7.9,18.0,-8.5,1.2
O=C(Oc1c(CN2CCOCC2)cc(Cl)c2cccnc12)c1ccccc1F,-3.0,100.6*,66.6,-0.7
CCn1c(C)c2c(C)nnc(C)c2c1C,4.1,19.2,-4.5,0.6
CC1CCN(c2ccc(C(=O)O)cc2NS(=O)(=O)c2ccc(Br)cc2)CC1,4.8,-0.2,-2.3,3.4
Cc1ccccc1-c1nc(CS(=O)(=O)CC(=O)Nc2cc(F)ccc2F)c(C)o1,16.0,-5.5,77.9*,1.8
CCOC(=O)c1c(NC(=O)C[n+]2ccc(Cc3ccccc3)cc2)sc(C)c1C,11.8,52.5*,-3.6,1.2
SMILES,WT yeast gro inh,Lmaj promast,CHOP inh,RAM inhibit
CCOC(=O)C1(Cc2ccccc2)CCN(Cc2cnn(CC)c2)CC1,12.0,6.4,32.1,0.4
O=C(O)CCn1cc(C(=O)O)c(-c2ccccc2)n1,.,.,6.6,.
O=S(=O)(NCC(c1cccnc1)N1CCN(c2ccc(F)cc2)CC1)c1cc(F)ccc1F (stereo unspecified),4.5,95.2*,16.9,0.1
CCOC(=O)c1c(NS(=O)(=O)c2ccc(Br)cc2)sc2c1CCC2,65.1*,-5.5,22.7,9.8*
COc1ccc(NS(=O)(=O)c2cc(NC(=O)c3cccc(OCc4c(C)noc4C)c3)ccc2OC)cc1,-15.4,97.9*,30.0,5.8
NC(=O)CSc1cn(Cc2ccc(F)cc2)c2ccccc12,-8.0,-0.3,-4.5,4.3
Cc1cccc(C(=O)O/N=C/c2ccc(Br)cc2)c1,60.3*,-5.5,47.9,2.4
CC(C)c1nc2c(c(=O)c3ccccc3n2C)c(=O)n1CCc1ccccc1,.,.,8.6,.
CC1(C)C2CC=C(/C=N/NC(=O)c3ccccc3Br)C1C2 (stereo unspecified),-4.5,99.6*,54.3,1.9
CC1(c2nnc(Cc3ccccc3)o2)CC(c2ccc([N+](=O)[O-])cc2)=NO1 (stereo unspecified),.,.,18.9,.
Cc1ccc(CN2C(=O)N/C(=C\c3ccc(N4CCOCC4)cc3)C2=O)cc1,-3.9,-7.2,92.3*,3.9
CC(=O)Nc1ccc(S(=O)(=O)NC2=C(N3CCN(c4ccc(F)cc4)CC3)C(=O)c3ccccc3C2=O)cc1,20.7,60.8*,18.4,4.0
Cc1sc(NC(=O)c2ccc(OCC(C)C)cc2)c(C(N)=O)c1-c1ccc(Cl)cc1Cl,8.8,27.4,4.2,4.7
CC(C)Cn1c(N)c(C(=O)COC(=O)c2cc(-c3ccccc3)nc3ccccc23)c(=O)n(C)c1=O,13.7,99.5*,52.5,3.0
COc1cccc(C2C(=O)N(C3CCCCC3)CC(=O)N2Cc2ccc(F)cc2)c1 (stereo unspecified),3.5,53.2*,43.7,1.8
COc1ccc(CCNC(=O)c2ccc(C)s2)cc1OC,-14.4,-3.1,-1.4,-0.2
Cc1ccc(Nc2cc(C)nn2-c2nc(C)cc(C)n2)cc1,75.0*,92.1*,-88.4,0.0
COC(=O)c1cc(OC)c(OC)cc1NC(=S)N1CCCCC1,8.4,89.0*,1.2,0.3
O=c1cc(-c2ccccc2)nc(N2CCN(Cc3ccc4c(c3)OCO4)CC2)[nH]1,5.5,22.1,70.7*,2.2
O=Nc1c(O)n(Cc2cccc(Cl)c2)c2ccccc12,67.4*,-2.9,73.4*,-2.2
Cc1ccc(C(=O)CSc2ccc(-c3cccnc3)nn2)cc1,-5.1,-0.8,8.0,2.0
CCC(=O)c1ccc(OC(C)C(=O)NC2(C#N)CCCCC2)cc1 (stereo unspecified),-8.1,2.0,3.2,-0.9
CC1(C)CC2CC(C)(CN2/C=N/c2sc3c(c2C#N)CC(C)(C)NC3(C)C)C1 (stereo unspecified),.,.,-15.9,.
O=C(O)CCC(=O)N(Cc1ccco1)C1CC(=O)N(c2ccccc2)C1=O (stereo unspecified),.,.,-15.4,.
O=C(CCCN1C(=O)c2ccccc2C1=O)NCCCn1ccnc1,0.0,-5.0,8.9,1.1
Cn1c(=O)[nH]c(=O)c2c1nc(SCCN1CCCCC1)n2CCCc1ccccc1,18.5,98.1*,35.6,1.1
CCCS(=O)(=O)N1CCN(Cc2ccc3c(c2)c2ccccc2n3CC)CC1,26.3,70.6*,33.8,0.5
CC(C)C(c1nnnn1Cc1cccs1)N1CCN(C(=O)c2ccco2)CC1 (stereo unspecified),-13.8,7.4,-7.5,0.4
CCCCCNCc1ccc(Cl)cc1,-8.6,50.6*,-10.3,1.6
